# The panel holds about 79,000 compounds, 15% with a hit somewhere; the sample as a whole holds those more often. A number with no mark means an inactive call. Active and inactive are the calls of the source. Cut-off read from the data, not from the text of the source: active = growth inhibition above about 70%; inactive = the rest.
# Experiments:
# [1] = NCI Yeast Anticancer Drug Screen. Data for the rad52 strain (AID 147);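 note: 0% = growth of vehicle-treated control cultures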; conditions: S. cerevisiae rad52 mutant growth inhibition, hits give high values
# Summary of the method: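 Read-out: growth inhibition versus vehicle-treated controls. Cells were a DNA repair-deficient yeast strain treated with compounds.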
# [2] = NCI Yeast Anticancer Drug Screen. Data for the wt1 strain (AID 149);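 note: 0% = growth of vehicle-treated wt1 cultures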; conditions: S. cerevisiae wt1 strain (SPY 50644) growth inhibition, hits give high values
# Summary of the method: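 Compounds are added to wt1 yeast cultures. Growth is then measured. Inhibition is expressed relative to vehicle-treated controls.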
# [3] = NCI Yeast Anticancer Drug Screen. Data for the rad50EPP+ strain (AID 151);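 note: 0% = growth of vehicle-treated control cultures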; conditions: S. cerevisiae rad50 mutant strain, hits give high values
# Summary of the method: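 Growth inhibition read against vehicle controls in rad50EPP+ yeast, a strain altered in DNA damage repair, after compound exposure.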
# [4] = NCI Yeast Anticancer Drug Screen. Data for the mgt1 strain (AID 153); conditions: S. cerevisiae mgt1 mutant growth inhibition, hits give high values
# Summary of the method: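 mgt1 yeast grown with test compound; read-out is growth inhibition versus vehicle-treated cultures.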
# [5] = NCI Yeast Anticancer Drug Screen. Data for the rad50 strain (AID 155);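 note: 0% = growth of vehicle-only cultures of the same strain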; conditions: S. cerevisiae rad50 strain growth inhibition, hits give high values
# Summary of the method: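 Inhibition values express reduced yeast growth in compound-treated cultures relative to vehicle-treated controls.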
# [6] = NCI Yeast Anticancer Drug Screen. Data for the mec2-1 strain (AID 157); conditions: S. cerevisiae mec2-1 strain, hits give high values
# Summary of the method: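 Yeast mec2-1 mutant treated with compound. Readout: growth inhibition vs vehicle controls.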
# [7] = NCI Yeast Anticancer Drug Screen. Data for the rad14 strain (AID 159);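 note: 0% = growth of vehicle-treated control cultures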; conditions: S. cerevisiae rad14 strain growth inhibition, hits give high values
# Summary of the method: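 A mutant yeast strain defective in DNA damage repair is treated with compound; inhibition of its growth is scored against untreated, vehicle-exposed cultures.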
# [8] = NCI Yeast Anticancer Drug Screen. Data for the sgs1 mgt1 strain (AID 161);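 note: 0% = growth of cultures given vehicle only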; conditions: S. cerevisiae sgs1 mgt1 strain, hits give high values
# Summary of the method: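 Inhibition of yeast growth, normalised to vehicle-treated controls, is reported for a strain bearing genetic alterations in DNA damage repair.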
# [9] = NCI Yeast Anticancer Drug Screen. Data for the CLN2oe strain (AID 163);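 note: 0% = growth of vehicle-only control cultures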; conditions: S. cerevisiae CLN2oe strain, hits give high values
# Summary of the method: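 Read-out: yeast growth inhibition, expressed relative to vehicle-only controls. The strain bears an engineered cell-cycle alteration.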
# [10] = NCI Yeast Anticancer Drug Screen. Data for the cln2 rad14 strain (AID 165);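 note: 0% = growth equal to vehicle treated cultures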; conditions: S. cerevisiae cln2 rad14 strain, hits give high values
# Summary of the method: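 cln2 rad14 yeast strain; compound exposure; growth inhibition read vs vehicle controls.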
# [11] = NCI Yeast Anticancer Drug Screen. Data for the bub3 strain (AID 167); conditions: S. cerevisiae bub3 mutant strain, hits give high values
# Summary of the method: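 Steps: expose the mutant yeast strain to compound; grow alongside vehicle-treated cultures; measure growth; express inhibition against the vehicle cultures.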
# [12] = NCI Yeast Anticancer Drug Screen. Data for the wt2 strain (AID 169);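 note: 0% = growth of vehicle-treated yeast cultures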; conditions: S. cerevisiae wt2 strain growth inhibition, hits give high values
# Summary of the method: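 Read-out: growth inhibition versus vehicle-treated control cultures after compound exposure of the yeast strain.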
# [13] = NCI Yeast Anticancer Drug Screen. Data for the mlh1 strain (AID 171);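 note: 0% = growth of vehicle-treated control cultures of the same strain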; conditions: S. cerevisiae mlh1 strain growth inhibition, hits give high values
# Summary of the method: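 Read-out: growth inhibition versus vehicle controls. Strain: engineered yeast with a defined DNA repair or cell cycle defect, compound-treated.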
# [14] = NCI Yeast Anticancer Drug Screen. Data for the sgs1 strain (AID 173);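 note: 0% = growth of vehicle-only control cultures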; conditions: S. cerevisiae sgs1 mutant, hits give high values
# Summary of the method: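 Read-out: yeast growth inhibition relative to vehicle controls, following compound exposure of a strain with a defined DNA repair/cell cycle alteration.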
# [15] = NCI Yeast Anticancer Drug Screen. Data for the mlh1 rad18 strain (AID 175); conditions: S. cerevisiae mlh1 rad18 strain growth inhibition, hits give high values
# Summary of the method: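 Yeast w/ defined DNA-repair lesions; compound exposure; growth vs vehicle controls → % inhibition.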
# [16] = NCI Yeast Anticancer Drug Screen. Data for the rad18 strain (AID 177); conditions: S. cerevisiae rad18 mutant growth inhibition, hits give high values
# Summary of the method: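 Readout: growth inhibition vs vehicle controls. Cells: genetically altered yeast strain, DNA repair defect.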
# [17] = at 5.0 µM (retest, dose inferred, filed as 0.5)
# [18] = at 50.0 µM (retest, dose inferred, filed as 5.0)
compound,measurement,setting,value
OC1(c2ccccc2)CSC2=Nc3ccccc3C3CCN1N23 (stereo not drawn),growth inhibition,[1]; at 1.2 µM,-41%
same,growth inhibition,[1]; at 3.7 µM,-50%
same,growth inhibition,[1]; at 11.0 µM,-45%
same,growth inhibition,[1]; at 33.0 µM,-29%
same,growth inhibition,[1]; at 100.0 µM,91% (active)
same,growth inhibition,[2]; at 1.2 µM,-82%
same,growth inhibition,[2]; at 3.7 µM,-83%
same,growth inhibition,[2]; at 11.0 µM,-89%
same,growth inhibition,[2]; at 33.0 µM,-33%
same,growth inhibition,[2]; at 100.0 µM,95% (active)
same,growth inhibition,[3]; at 1.2 µM,-29%
same,growth inhibition,[3]; at 3.7 µM,-40%
same,growth inhibition,[3]; at 11.0 µM,-47%
same,growth inhibition,[3]; at 33.0 µM,-22%
same,growth inhibition,[3]; at 100.0 µM,66%
same,growth inhibition,[4]; at 1.2 µM,-45%
same,growth inhibition,[4]; at 3.7 µM,-43%
same,growth inhibition,[4]; at 11.0 µM,-38%
same,growth inhibition,[4]; at 33.0 µM,57%
same,growth inhibition,[4]; at 100.0 µM,94% (active)
same,growth inhibition,[5]; at 1.2 µM,-66%
same,growth inhibition,[5]; at 3.7 µM,-75%
same,growth inhibition,[5]; [17],24%
same,growth inhibition,[5]; at 11.0 µM,-61%
same,growth inhibition,[5]; at 33.0 µM,-20%
same,growth inhibition,[5]; [18],47%
same,growth inhibition,[5]; at 50.0 µM,51.5%
same,growth inhibition,[5]; at 100.0 µM,92% (active)
same,growth inhibition,[6]; at 1.2 µM,-86%
same,growth inhibition,[6]; at 3.7 µM,-71%
same,growth inhibition,[6]; [17],12%
same,growth inhibition,[6]; at 11.0 µM,-91%
same,growth inhibition,[6]; at 33.0 µM,-21%
same,growth inhibition,[6]; [18],40%
same,growth inhibition,[6]; at 50.0 µM,43.7%
same,growth inhibition,[6]; at 100.0 µM,93% (active)
same,growth inhibition,[7]; at 1.2 µM,-51%
same,growth inhibition,[7]; at 3.7 µM,-32%
same,growth inhibition,[7]; at 11.0 µM,-36%
same,growth inhibition,[7]; at 33.0 µM,13%
same,growth inhibition,[7]; at 100.0 µM,94% (active)
same,growth inhibition,[8]; [17],27%
same,growth inhibition,[8]; [18],51%
same,growth inhibition,[8]; at 50.0 µM,80.2% (active)
same,growth inhibition,[9]; at 1.2 µM,-23%
same,growth inhibition,[9]; at 3.7 µM,-16%
same,growth inhibition,[9]; at 11.0 µM,-46%
same,growth inhibition,[9]; at 33.0 µM,2%
same,growth inhibition,[9]; at 100.0 µM,93% (active)
same,growth inhibition,[10]; [17],25%
same,growth inhibition,[10]; [18],40%
same,growth inhibition,[10]; at 50.0 µM,16.4%
same,growth inhibition,[11]; at 1.2 µM,-56%
same,growth inhibition,[11]; at 3.7 µM,-54%
same,growth inhibition,[11]; [17],19%
same,growth inhibition,[11]; at 11.0 µM,-43%
same,growth inhibition,[11]; at 33.0 µM,58%
same,growth inhibition,[11]; [18],11%
same,growth inhibition,[11]; at 50.0 µM,73.7% (active)
same,growth inhibition,[11]; at 100.0 µM,91% (active)
same,growth inhibition,[12]; at 1.2 µM,-47%
same,growth inhibition,[12]; at 3.7 µM,-39%
same,growth inhibition,[12]; at 11.0 µM,-34%
same,growth inhibition,[12]; at 33.0 µM,-1%
same,growth inhibition,[12]; at 100.0 µM,94% (active)
same,growth inhibition,[13]; at 1.2 µM,-81%
same,growth inhibition,[13]; at 3.7 µM,-100%
same,growth inhibition,[13]; at 11.0 µM,-63%
same,growth inhibition,[13]; at 33.0 µM,58%
same,growth inhibition,[13]; at 100.0 µM,93% (active)
same,growth inhibition,[14]; at 1.2 µM,-23%
same,growth inhibition,[14]; at 3.7 µM,-55%
same,growth inhibition,[14]; at 11.0 µM,-42%
same,growth inhibition,[14]; at 33.0 µM,18%
same,growth inhibition,[14]; at 100.0 µM,94% (active)
same,growth inhibition,[15]; [17],23%
same,growth inhibition,[15]; [18],78% (active)
same,growth inhibition,[15]; at 50.0 µM,80.7% (active)
same,growth inhibition,[16]; at 1.2 µM,-65%
same,growth inhibition,[16]; at 3.7 µM,-55%
same,growth inhibition,[16]; at 11.0 µM,-70%
same,growth inhibition,[16]; at 33.0 µM,-21%
same,growth inhibition,[16]; at 100.0 µM,92% (active)
